Test results taken from PubChem BioAssay AID588456 (National Center for Advancing Translational Sciences (NCATS), 2011).
Out of some 390,000 compounds screened, about 55 (0.01%) were called active. Calls come from the whole dose curve; as a rule, active = well fitted inhibition curve with a large enough effect; inconclusive = small, poorly fitted or top-dose-only effect; inactive = no such curve, though single readings can be large or run the other way. The list is a sample of the results.

target: Thioredoxin reductase 1, cytoplasmic (Rattus norvegicus) (UniProt O89049); assay: qHTS Assay for Substrates of Mammalian Selenoprotein Thioredoxin Reductase 1 (TrxR1): qHTS; conditions: purified TrxR1 substrate turnover, NADPH consumption readout; series mostly up to 114 µM; activity change, negative = substrate turnover: at the top concentration; note: nearly all actives have a fitted effect of over 50% in size
Sequence (O89049 whole entry, looked up): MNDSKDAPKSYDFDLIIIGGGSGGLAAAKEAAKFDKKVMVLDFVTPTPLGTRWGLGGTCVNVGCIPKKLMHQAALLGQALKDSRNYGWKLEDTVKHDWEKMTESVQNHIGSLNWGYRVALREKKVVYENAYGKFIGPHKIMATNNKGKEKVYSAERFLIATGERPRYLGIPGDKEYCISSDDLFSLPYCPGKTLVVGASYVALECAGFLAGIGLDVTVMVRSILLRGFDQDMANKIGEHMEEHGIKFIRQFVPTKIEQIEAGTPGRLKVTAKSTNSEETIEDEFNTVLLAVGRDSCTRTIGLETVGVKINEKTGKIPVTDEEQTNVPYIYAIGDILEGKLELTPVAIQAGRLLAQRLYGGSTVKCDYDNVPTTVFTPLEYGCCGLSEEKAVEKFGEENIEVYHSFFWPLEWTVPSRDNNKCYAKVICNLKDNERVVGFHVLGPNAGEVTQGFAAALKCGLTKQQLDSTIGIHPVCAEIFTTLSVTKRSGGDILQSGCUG
Description: The selenoprotein thioredoxin reductase (TrxR; EC 1.8.1.9) is a FAD containing homodimeric pyridine nucleotide-disulfide oxidoreductase with many cellular roles. Together with NADPH and its prime substrate thioredoxin (Trx), the enzyme forms the core of the Trx system. The mammalian Trx system exerts a wide spectrum of functions including redox regulation, antioxidant defense, regulation of transcription factors as well as support of cell growth and replication. Many of these functions involve the reduction of Trx, which may subsequently reduce a number of different substrates including ribonucleotide reductase, peroxiredoxins or NFkB. Mammalian TrxR itself also has a broad substrate specificity, reducing both protein and non-protein substrates, including low molecular weight compounds such as dehydroascorbate, lipoic acid, ubiquinone, and juglone. In addition, several drugs in clinical use for anticancer treatment are indeed known to target TrxR1.
This BioAssay is a validation of an NADPH fluorescence-based, dual-purpose qHTS rTrxR1 assay designed to find potential inhibitors and substrates of rTrxR1. For this particular BioAssay, actives are potential substrate. See related BioAssay for inhibition data deposition.
NIH Molecular Libraries Probe Production Network [MLPCN]
NIH Chemical Genomics Center [NCGC]
Assay Provider: Elias Arner, Karolinska Institute
Assay protocol: 2 uL of reagents (buffer in column 4 as negative control and 90 nM rTrxR1 in columns 1-3 and 5-48) were dispensed into Greiner black solid-bottom 1,536-well assay plates, followed by 1 uL of NADPH (400 uM final concentration) to each well. The plates were centrifuged at 1000 rpm for 15 seconds and subsequently incubated for 5 min at room temperature (~22 deg C) to allow for rTrxR1 reduction. Compounds (23 nL) were then transferred via Kalypsys pin tool equipped with 1536-pin array (10 nL slotted pins, V&P Scientific, San Diego, CA). In addition, a duplicate 2-fold serial dilution of the control compounds auranofin, a known gold-based TrxR1 inhibitor, and juglone (5-hydroxy-1,4-naphthoquinone), a natural TrxR1 substrate, were pin-transferred to columns 2 and 3, respectively. After incubation for 15 min at room temperature (~22 deg C), 1 uL of selenite (400 uM final concentration) were dispensed to each well. The plate was immediately transferred to a ViewLux high-throughput CCD imager (PerkinElmer), wherein kinetic measurements of NADPH fluorescence (Ex 340 nm, Em 450 nm) were acquired (8 minute kinetic read, see Table 1). Read 1 was utilized to assess the capacity of a compound to serve as an rTrxR1 substrate, i.e. a decrease in NADPH fluorescence compared to the no-compound background is an indication of a substrate behavior for that particular compound. For inhibitory activity of a compound, delta values, computed as the difference in fluorescence intensity between the first and last reads of an 8-minute time kinetic window, were used. All reagents were diluted in an assay buffer consisting of 50 mM Tris-HCl, pH 7.5, 2 mM EDTA, and 0.01% Tween-20.
Throughout the screen, reagent bottle and all liquid lines were made light-tight to minimize reagent degradation. All screening operations were performed on a fully integrated robotic system (Kalypsys, San Diego, CA) containing one RX-130 and two RX-90 anthropomorphic robotic arms (Staubli, Duncan, SC). Library plates were screened starting from the lowest and proceeding to the highest concentration, and a 'double-pinning' step of the highest concentration was required to access higher concentrations of compounds. Vehicle-only plates, with DMSO being pin-transferred to the columns 5-48, were inserted uniformly at the beginning and the end of each library in order to monitor and record any shifts in the background, which can be affected by reagent dispensers or loss in enzyme activity over time. […]
% is set by controls: 0 for no effect and ±100 for the full control effect.

Activity change, negative = substrate turnover, inactive:
Cc1ccc(Cl)cc1NC(=O)NC1COc2ccccc2C1 (stereo unspecified) -4.68% [at 57.1 µM], O=C(NCc1ccccc1)c1cccc(NC(=O)N2CCSc3ncccc32)c1 14.6%, CC1(C)CC(=O)c2cc(C(=O)NCc3ccccc3)c(=O)[nH]c2C1 -6.92%, CCCCCCCNc1ccc(/C=C/c2ccnc3ccccc23)cc1 -6.31%, O=C(CC1Oc2ccc(Cl)cc2NC1=O)NCc1ccccc1 (stereo unspecified) 10.4%, CSc1cccc(NC(=O)CN2C(=O)CCc3cc(S(=O)(=O)N4CCCCC4)ccc32)c1 5.52% [at 57.1 µM], Cc1ccc(NC2=C(c3ccc(C(F)(F)F)cc3)C(=O)c3ccccc32)cc1F -10.1%, CNC(=O)c1ccc(-c2nc(CN3CCc4ccccc43)c(C)o2)cc1 5.73% [at 57.1 µM], O=C(c1ccco1)N(Cc1cccs1)c1ccc(O)cc1 -12.1%, S=c1[nH]c(=S)c2n[nH]nc2[nH]1 -1.94% [at 0.0914 µM], CC(C)(C)c1ccc(C(=O)C[N+]2(C)CCCc3ccccc32)cc1 (stereo unspecified) 0.15%, O=C(O)C1=C/C(=C/C=[N+]2c3cc(O)c(O[C@H]4OC(CO)[C@@H](O)[C@@H](O)[C@@H]4O)cc3C[C@@H]2C(=O)[O-])C[C@H](C(=O)O)N1 (stereo partly specified) -2.67%, CC1CC(C)CN(c2oc(-c3ccc(OCc4ccc(Cl)cc4)cc3)nc2C#N)C1 (stereo unspecified) 6.36% [at 0.0914 µM], c1ccc(Cn2nnc3c(N4CCCCC4)ncnc32)cc1 -2.36%, CCC(=O)N1CCc2cc(S(=O)(=O)NC(C(=O)NCCc3ccc(C)cc3)C(C)C)ccc21 (stereo unspecified) 5.25%, OCCNc1ncnc2oc(-c3ccco3)c(-c3ccco3)c12 51.2%, O=[N+]([O-])c1ccc(/C=C/c2ccc3cccnc3c2)cc1 -4.78%, Cc1ccc(-c2nc3ccccn3c2Nc2ccc(F)cc2)o1 207%, O=C(Nc1ccc(O)c(-c2nc3ccccc3o2)c1)c1ccc(-c2cccc(Cl)c2)o1 -3.24%, CCc1cccc(NC(=O)CN(C)S(=O)(=O)c2ccc3[nH]c4c(c3c2)CCCC4)c1 -8.34%, COc1cc2nc(C#Cc3nc4cc(OC)c(OC)cc4[nH]3)[nH]c2cc1OC 896%, NC(=O)Nc1ccc(/C=C/c2ccnc3ccccc23)cc1 8.44%, CCOC(=O)C1CCCN(C(=O)Cn2ncc3c(C)n(Cc4ccc(F)cc4)c(C)c3c2=O)C1 (stereo unspecified) -4.95%, COc1ccc(/C=C/c2ccnc3ccccc23)cc1OC -3.3%, O=C(Nc1ccc([N+](=O)[O-])cc1)c1cnn2c1NC(=C1CC1)C=C2C(F)F 3.87%, COc1ccc(-c2nc(CN3CCC(C(=O)NCc4ccccc4)CC3)c(C)o2)cc1OC 11%, Cc1c(CCO)sc[n+]1CC(=O)c1ccc2ccccc2c1 83.8%, CN(C)c1cccc2ccccc12 -13.4%, O=C(Nc1ccc(Cl)cc1)c1cnn2c1NC(=C1CC1)C=C2C(F)F 8.83%, O=C(Cn1cc(SCc2ccccc2)c2ccccc21)N1CCCCC1 -7.71%, Cc1ccc(C(=O)Nc2ccc(OCc3cc(=O)n4c5c(sc4n3)CCCC5)cc2)cc1 1.97%, N#Cc1ccc[n+](CC(=O)c2ccc(O)c(O)c2)c1 -13.3%, Cc1ccc(Nc2c(-c3ccc(C)s3)nc3ccccn23)cc1, COc1ccc(S(=O)(=O)Nc2cccc3cccnc23)c(N)c1 -1.46%, Cc1cccc(-c2nnc(SC(C)C(=O)Nc3ccccc3)n2C)c1 (stereo unspecified) 6.08%, CCn1c(C)c(C)c2cc(C(=O)NCCc3cc(OC)ccc3OC)ccc21 5.36% [at 57.1 µM], Cc1csc[n+]1CCC1CCCCC1 10.5%, CC(C)(C)C1CCC(NC(=O)c2cnn3c2NC(=C2CC2)C=C3C(F)F)CC1 (stereo unspecified) 3.26%, O=[N+]([O-])c1ccc(S(=O)(=O)N2CCN(c3nc(-c4ccccc4)nc4ccccc34)CC2)cc1 -1.75%, Cc1cccc(-n2ccnc2SCC(=O)Nc2cc(C(F)(F)F)ccc2Cl)c1 -2.94% [at 57.1 µM], CN1CCN(/[N+]([O-])=N/Oc2ccc([N+](=O)[O-])cc2[N+](=O)[O-])CC1 -6.58%, COc1cc2nc(N3CCCN(C)CC3)nc(NC(C)C)c2cc1OC 31.6%, CN(N=O)c1ccc(C=C2c3ccccc3-c3ccccc32)cc1 -1.85%, COc1ccc(-c2nc(=N)sn2-c2ccccc2)cc1 -8.32%, CN(C)c1ccc(/C=C/c2c3ccccc3nc3ccccc23)cc1 6.6%, CN(C)c1cc2c(Nc3ccc4c(cnn4Cc4ccccc4)c3)ncnc2cn1 -3.11% [at 57.1 µM], CC(C)(C)n1ncc2c(=O)n(Cc3ccc(C(=O)c4ccccc4)cc3)cnc21 -4.32%, CC(C)(C)OC(=O)N(Cc1ccco1)S(=O)(=O)c1ccccc1Br -4.16%, CC(=O)c1ccc[n+](C(C)CCC(C)[n+]2cccc(C(C)=O)c2)c1 (stereo unspecified) 4.01% [at 0.0914 µM], CCOc1ccc(CCNC(=O)c2csc3c2CCCCC3)cc1 -1.88%, CN(C(=N)N)c1ccc(/C=C2\C=Cc3ccccc32)cc1 -3.13%, Cc1cccc(-n2ncc(C(=O)N3CCc4ccccc4C3)c2C2CCN(C(=O)OC(C)(C)C)CC2)c1 -7.64%, Cc1cccc(NC(=O)CSc2nc3c(oc4ccccc43)c(=O)n2-c2ccc(F)cc2)c1 -1.84%, COc1cc(CNCCSc2nnnn2C)ccc1OCc1c(F)cccc1Cl 7.47% [at 11.4 µM], CC1(C)Cc2ccccc2-c2c[nH]c(=O)n21 -0.238%, O=C(c1ccc2c(=O)n(Cc3ccco3)c(=S)[nH]c2c1)N1CCCC1 4.46%, N#Cc1ccc[n+](CC(=O)c2ccc(F)cc2)c1 1.15%, Nc1ncnc2nnsc12 7.52% [at 0.0914 µM], Oc1ccc(Br)cc1C1C=C(c2ccc3c(c2)OCO3)NC(c2ccc(Cl)cc2)N1 (stereo unspecified) 6.51% [at 0.0914 µM], COc1cc(CN(CC2CCCO2)C(=O)c2ccccc2F)cc(OC)c1OC (stereo unspecified) -0.795%, ClC/C=C/C[n+]1ccccc1Cl -8.25%, CCOC(=O)c1c(C)oc2ccc(N(C(=O)c3ccncc3)S(=O)(=O)c3ccc(CC)cc3)cc12 -5.68%, CCCCC(CCCC)c1ccc(C=Nc2ccc(/C=C/c3ccnc4ccccc34)cc2)cc1 -9.78%, COc1cc(OC)c(/C=C/c2ccnc3ccccc23)c(OC)c1 -0.93%, CCOC(=O)c1cccc(NC(=O)c2cc(S(=O)(=O)N3CCCC(C)C3)cn2C)c1 (stereo unspecified) 2.95% [at 57.1 µM], O=C(Nc1ccccc1)c1ccccc1OCc1ccccc1 -1.98%
